Where “and” joins values, the source holds several entries; their conditions need not be identical. Equal values may be shown once. Hit rate of the full screen: of about 6,400 compounds, about 610 (9.5%) were called active. Cut-off read from the data, not from the text of the source: active = activity change below about -70%; inconclusive = no clear call, values can overlap the other calls; inactive = above that. Only a selection was taken, and actives are over-represented in it overall. A structure can be active in one record and inactive in another.
Assay: T. gondii ME49Luc in HeLa cells, luciferase assay, 72 h, no IFN-y (AID 1259421)
Details: stronger effect = lower value, concentration not given here

Row | Structure (SMILES) | activity change, negative = inhibition
1 | CC1CN(CCCn2c3ccccc3c3ccccc32)CC(C)N1 (stereo not drawn) | -30.6% (inactive)
2 | CC[C@@]1(C2O[C@@H](C3O[C@@](O)(CO)[C@H](C)C[C@@H]3C)C[C@@H]2C)CC[C@H]([C@]2(C)CC[C@]3(C[C@H](O)[C@@H](C)[C@@H]([C@@H](C)[C@@H](OC)[C@H](C)C(=O)O)O3)O2)O1 (stereo partly drawn) | -80.3% (active)
3 | C=CC(=O)Nc1cccc(Sc2nc(Nc3ccc(N4CCN(C)CC4)cc3)ncc2Cl)c1 | -58.5% (inactive)
4 | Cn1c(=O)cc(N2CCCC(N)C2)n(Cc2cc(F)ccc2C#N)c1=O (stereo not drawn) | 0.449% (inactive)
5 | CCCn1c(=O)c2[nH]cnc2n(-c2ccc(Cl)cc2)c1=O | 15.7% (inactive) and 11% (inactive)
6 | CC(=O)N[C@H](Cc1c[nH]c2ccccc12)C(=O)OCc1cc(C(F)(F)F)cc(C(F)(F)F)c1 | 6.34% (inactive)
7 | COC(=O)Nc1ccc(-c2nc(N3CCOCC3)c3cnn(C4CCN(C(=O)OC)CC4)c3n2)cc1 | 21.2% (inactive)
8 | CCCc1nc(C(C)(C)O)c(C(=O)OCc2oc(=O)oc2C)n1Cc1ccc(-c2ccccc2-c2nn[nH]n2)cc1 | 2.42% (inactive) and 2.73% (inactive)
9 | CO[C@H]1C[C@H]2CC[C@@H](C)[C@@](O)(O2)C(=O)C(=O)N2CCCC[C@H]2C(=O)O[C@H]([C@H](C)C[C@@H]2CC[C@H](OC(=O)C(C)(CO)CO)[C@H](OC)C2)CC(=O)[C@H](C)/C=C(\C)[C@@H](O)[C@@H](OC)C(=O)[C@H](C)C[C@H](C)/C=C/C=C/C=C/1C | 9.08% (inactive)
10 | O=C(Nc1ncc(SCCN2CCCC2)s1)[C@]1(c2ccc(S(=O)(=O)C3CC3)cc2)C[C@H]1C1CCCCC1 | -76.3% (active) and -62.6% (inactive)
11 | C#C[C@]1(OC(C)=O)CCC2C3CCC4=CC(=O)CC[C@@H]4C3CC[C@@]21C (stereo partly drawn) | -79.9% (active) and -90.3% (active)
12 | COc1cc(OC)c(NC(=O)Nc2cc(C)on2)cc1Cl | 4.07% (inactive) and 26.1% (inactive)
13 | CC(=O)Nc1nc(C)c(-c2ccc(Cl)c(S(=O)(=O)NCCO)c2)s1 | -78.9% (active)
14 | N[C@](CC1c2ccccc2Oc2ccccc21)(C(=O)O)[C@H]1C[C@@H]1C(=O)O | 6.02% (inactive)
15 | N=C(N)S/C=C\C(=O)O | 28% (inactive)
16 | Oc1c(I)cc(I)c2cccnc12 | -8.85% (inactive) and -77.3% (active)
17 | CCCCC(CC)CN=C(N)NC(N)=NCCCCCCN=C(N)NC(N)=NCC(CC)CCCC (stereo not drawn) | -87.6% (active)
18 | COC12CC(COC(=O)c3cncc(Br)c3)CN(C)C1Cc1cn(C)c3cccc2c13 (stereo not drawn) | 13.7% (inactive)
19 | Nc1c2c(nc3ccccc13)CCCC2O (stereo not drawn) | 8.95% (inactive)
20 | COC(=O)C1=C(C)NC(C)=C(C(=O)OCCN2CCN(C(c3ccccc3)c3ccccc3)CC2)C1c1cccc([N+](=O)[O-])c1 (stereo not drawn) | -60.9% (inactive) and -77.5% (active)
21 | CC(=O)C1C(=O)[C@@H]2[C@H]3c4c[nH]c5cccc(c45)C[C@H]3C(C)(C)N2C1=O (stereo partly drawn) | -78.3% (active) and -0.858% (inactive)
22 | CCC(=O)O[C@@]1(C(=O)CCl)[C@@H](C)C[C@H]2[C@@H]3C[C@H](F)C4=CC(=O)C=C[C@]4(C)[C@]3(F)[C@H](O)C[C@@]21C | 6.07% (inactive)

Row | Structure (SMILES) | activity change, negative = inhibition
23 | C=CC(=O)Nc1cccc(Nc2nc(Nc3ccc(OCCOC)cc3)ncc2F)c1 | -10% (inactive)
24 | CNC(=O)c1ccc2cc([C@]3(O)CCn4cncc43)ccc2c1 | 9.56% (inactive)
25 | N#CC(Cc1ccc(O)cc1)c1ccc(O)cc1 (stereo not drawn) | 6.16% (inactive) and 5.25% (inactive)
26 | CO[C@@]12[C@@H]3NC3CN1C1=C(C(=O)C(N)=C(C)C1=O)[C@@H]2COC(N)=O (stereo partly drawn) | -81.9% (active) and -22.7% (inactive)
27 | O=[N+]([O-])c1cc(Cl)ccc1S(=O)(=O)N1CCN(Cc2ccccc2)CC1 | 26.6% (inactive)
28 | C[C@H]1[C@H](C)CC[C@]2(C(=O)O)CC[C@]3(C)C(=CC[C@@H]4[C@@]5(C)CC[C@H](O)C(C)(C)[C@@H]5CC[C@]43C)[C@H]12 | -76.6% (active)
29 | C=C1C(=O)CC2CC3OC3(C)CCC3OC3(C)C[C@H](OC(C)=O)C1C2(C)C (stereo partly drawn) | -76.2% (active)
30 | O=c1[nH]c(=O)n([C@H]2C[C@H](O)[C@@H](CO)O2)cc1F | -81.1% (active)
31 | CCCCCCCCc1ccc(-c2ccc(C(=O)O)cc2)cc1 | 18% (inactive)
32 | CC1CCCC(C)N1 (stereo not drawn) | 19.7% (inactive)
33 | O[C@H]([C@H](O)[C@@H]1CO1)[C@H]1CO1 | 5.39% (inactive)
34 | O=C(CCCCCCC(=O)Nc1cccnc1)NO | -92.1% (active)
35 | CCOCCn1c(N2CCCN(C)CC2)nc2ccccc21 | 16.4% (inactive)
36 | CNc1cc2ncnc(Nc3cccc(Br)c3)c2cc1N | -8.12% (inactive)
37 | CC(=O)OCC(=O)[C@H]1CCC2C3CCC4=CC(=O)CC[C@]4(C)C3CC[C@@]21C (stereo partly drawn) | 0.487% (inactive)
38 | COP(=O)(OC)OC(c1ccc(Cl)cc1)P(=O)(OC)OC (stereo not drawn) | 5.14% (inactive) and 12.1% (inactive)
39 | CC(=O)CC(=O)O | -0.799% (inactive)
40 | Cc1[nH]c(=O)c(C#N)cc1-c1ccc2nccn2c1 | 24.3% (inactive) and 0.856% (inactive)
41 | CC(=O)O[C@H]1CC[C@@]2(C)C(C[C@@H](OC(C)=O)[C@]3(C)C2CC[C@@]2(C)[C@H](c4ccoc4)OC(=O)[C@H]4O[C@]423)C1(C)C (stereo partly drawn) | -27.9% (inactive)
42 | COc1cc(/C=C/C(=O)N2CCN(CC(=O)NC(C)C)CC2)cc(OC)c1OC | -0.924% (inactive)
43 | NC1[C@H]2CN(c3nc4c(cc3F)c(=O)c(C(=O)O)cn4-c3ccc(F)cc3F)C[C@@H]12 (stereo partly drawn) | -37.5% (inactive)

Reference: PubChem BioAssay AID1259421 (Broad Institute, 2018)
